According to PubChem BioAssay AID709 (SRMLSC, 2007):
The whole screen tested about 65,000 compounds, of which about 3,600 (5.5%) were called active.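 Rule for the calls: active = at 10 µM, mean starting fluorescence two-fold or more over control wells; inactive = the rest.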 What follows is part of a selection rich in actives, with near analogues and random picks from the rest.

experiment: intrinsic fluorescence of library compounds, ex339/em460 – biochemical, MLSMR library, data from DPM-DC assay, artefact control, profiling panel (AID 709); details: compound autofluorescence, ex339/em460 nm, NADH buffer; at 10 µM; hits give high values; 1 = no-compound wells, NADH background;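 note: signal is the first read of a kinetic run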

Row | Compound | fluorescence fold increase
1 | Fc1cc(F)c2nc(N3CCOCC3)sc2c1 | 1.07 (inactive)
2 | COc1cc(-c2nc(-c3ccncc3)no2)cc(OC)c1OC | 1.03 (inactive)
3 | CCOC(=O)C1CCN(C(=O)Cn2cc(C#N)c3ccccc32)CC1 | 1.19 (inactive)
4 | CCOC(=O)CSc1nc2c(c(=O)n(Cc3ccccc3Cl)c(=O)n2C)n1C | 1.06 (inactive)
5 | Cc1ccc(C(=O)COc2cccc(NC(=O)c3ccco3)c2)cc1 | 1.18 (inactive)
6 | Cc1ccc2c(c1)N(C(=O)CCC(=O)N1CCc3ccccc3C1)CCO2 | 1.17 (inactive)
7 | CC(=O)c1cc(C#N)c(SCC(=O)C(C)(C)C)nc1C | 1.08 (inactive)
8 | CCOC(=O)N1CCN(S(=O)(=O)c2cc3c(cc2C)NC(=O)CO3)CC1 | 1.11 (inactive)
9 | COc1cccc(NC(=O)CN(C)S(=O)(=O)c2ccc(C)cc2)c1 | 1.1 (inactive)
10 | Cc1ccc(C(=O)NCCNS(=O)(=O)c2ccccc2)cc1 | 1.02 (inactive)
11 | CC1=Nn2c(nnc2-c2ccccc2)SC1 | 1 (inactive)
12 | O=C(NCCCN1CCCCCC1)C1CC(=O)N(C2CCCC2)C1 (stereo not given) | 1.16 (inactive)
13 | Cc1ccc(C2c3c(oc4ccc(C)cc4c3=O)C(=O)N2CCCN2CCOCC2)cc1 (stereo not given) | 1.09 (inactive)
14 | Cc1ccc2nc(-c3ccccc3)cc(C(=O)O)c2c1 | 1.22 (inactive)
15 | CCOC(=O)CSc1nnc(NC(=O)c2cccc(S(=O)(=O)N3CCCCC3)c2)s1 | 1 (inactive)
16 | OC1CN=C2Sc3ccccc3N2C1 (stereo not given) | 1.06 (inactive)
17 | CC(C)CCNC(=O)C1CCCN(S(=O)(=O)c2ccc(F)cc2)C1 (stereo not given) | 1.06 (inactive)
18 | Cc1ccc(C(C)C)c(OCc2nnc(SCC(=O)Nc3nccs3)n2C)c1 | 1.13 (inactive)
19 | CCCc1cc(=O)oc2c(C)c(O)c(CN3CCCCC3)cc12 | 2.34 (active)
20 | CCCC(C(=O)NCc1ccco1)N(C(=O)CNS(=O)(=O)c1ccccc1)C1CCCC1 (stereo not given) | 1 (inactive)
21 | Brc1cnc(N2CCCC2)nc1N1CCCCC1 | 1.08 (inactive)
22 | O=C(Nc1nccs1)C1CCCN1S(=O)(=O)c1cccc2cccnc12 (stereo not given) | 1 (inactive)

Row | Compound | fluorescence fold increase
23 | O=C(CN1C(=O)CCC1=O)Nc1ccc(S(=O)(=O)N2CCOCC2)cc1 | 1.15 (inactive)
24 | Cc1nn(-c2ccccc2)c2c1C(=O)NC(=O)C(C)(C)C2 | 1.03 (inactive)
25 | CCOc1cc(-c2nc3cc(C)ccn3c2NCC2CCCO2)ccc1O (stereo not given) | 3.63 (active)
26 | O=c1c(-c2ccccc2)coc2c(CN3CCOCC3)c(O)ccc12 | 2.45 (active)
27 | CCn1nc(NC(=O)c2ccco2)c2cc3ccc(C)cc3nc21 | 3.62 (active)
28 | COCCCn1c2nc3ccccc3nc2c2c(=O)n(Cc3ccc(Cl)cc3)c(C)nc21 | 3.88 (active)
29 | CCOC(=O)c1c(NC(=O)c2cccs2)sc(C)c1C | 1.74 (inactive)
30 | Cn1c(-c2ccco2)nc2cc3ccccc3cc21 | 4.72 (active)
31 | COc1ccc(-c2nc(CS(=O)CC(=O)NCc3ccccn3)c(C)o2)cc1 (stereo not given) | 1 (inactive)
32 | COC(=O)C(CC(=O)Nc1cc(C)ccc1C)Nc1ccccc1OC (stereo not given) | 1.02 (inactive)
33 | COc1ccc(-c2cn3ccsc3n2)cc1 | 1.08 (inactive)
34 | CCOc1ccc(Nc2oc(Cc3ccccc3)nc2C#N)cc1 | 1.13 (inactive)
35 | CCOc1ccc2nc(NCCNS(=O)(=O)c3ccccc3)c(C#N)cc2c1 | 3.3 (active)
36 | O=C1C=C(NCCNc2c(F)c(F)c(CO)c(F)c2F)CCC1 | 1.14 (inactive)
37 | CCOC(=O)C1=C(C)N=c2s/c(=C\C(=O)OC)c(=O)n2C1c1ccc(OC)cc1 (stereo not given) | 1.08 (inactive)
38 | Cc1ccc2c(CSc3nncs3)cc(=O)oc2c1 | 1.02 (inactive)
39 | Cc1ccc(Cn2c(C)nc3c(c2=O)c2nc4ccccc4nc2n3Cc2ccco2)cc1 | 2.34 (active)
40 | Cc1ccc(-n2ncc3c(N4CCN(c5ccc(F)cc5)CC4)ncnc32)c(C)c1 | 1 (inactive)
41 | Cn1c(=O)oc2cc(S(=O)(=O)N3CCC(C(=O)Nc4ccc(OC(F)(F)F)cc4)CC3)ccc21 | 0.99 (inactive)
42 | COc1ccc(-n2nc3c(c2NC(=O)Cc2cccc(C)c2)CS(=O)C3)cc1 (stereo not given) | 1.15 (inactive)
43 | CSc1nc(O)c(Cc2ccccc2)c(=O)[nH]1 | 1.07 (inactive)
44 | Cc1cc(NCc2ccco2)n2c(nc3ccccc32)c1C#N | 2.23 (active)

Row | Compound | fluorescence fold increase
45 | COc1ccc(-c2cc(C(F)(F)F)n3nc(C(=O)N4CCOCC4)c(Cl)c3n2)cc1 | 1.17 (inactive)
46 | Cc1nn(Cc2ccccc2)c(Cl)c1C(=O)OC1CCOC1=O (stereo not given) | 1.07 (inactive)
47 | C=CCSC1=C(C#N)C(c2cc(Br)c(O)c(OC)c2)CC(=O)N1 (stereo not given) | 1.07 (inactive)
48 | c1coc(CNc2ncnc3ccccc23)c1 | 1.1 (inactive)
49 | CC(C)(C)c1nc(NCC2CCCO2)c2nnn(Cc3ccccc3)c2n1 (stereo not given) | 1.16 (inactive)
50 | Cc1nc(N2CCN(c3ncccn3)CC2)c2oc3ccccc3c2n1 | 1.16 (inactive)
51 | C=CCn1c(C(C)NC(=O)CC)nc2ccccc21 (stereo not given) | 1.1 (inactive)
52 | CCOc1cc2c(cc1OCC)C(C(=O)O)C(c1ccc(OC)c(O)c1)N(C)C2=O (stereo not given) | 1.02 (inactive)
53 | Cc1nc(NCc2ccccc2)c(C(N)=O)c2c1COC(C)(C)C2 | 1.89 (inactive)
54 | COc1ccc2[nH]c3c(=O)n(Cc4ccco4)cnc3c2c1 | 3.87 (active)
55 | Cc1cc(C)nc(NC(=O)C(C)N2C(=O)c3ccccc3C2=O)n1 (stereo not given) | 1.09 (inactive)
56 | Cn1cccc1C1(C(F)(F)F)NCCNC1=O (stereo not given) | 1.11 (inactive)
57 | COCCNc1nc(-n2nc(C)cc2C)nc2sc3c(c12)CCCC3 | 3.57 (active)
58 | N#Cc1c(N)n(CCOC(=O)c2ccc(Cl)cc2)c2nc3ccccc3nc12 | 2.28 (active)
59 | COc1ccc2[nH]c3ccc(OC)cc3c2c1 | 1.46 (inactive)
60 | O=C(NCCc1ccc2c(c1)OCCO2)c1cc2ccccc2o1 | 1.11 (inactive)
61 | O=S(=O)(O)c1nc2ccccc2n1Cc1ccc(Cl)cc1 | 1.22 (inactive)
62 | COc1ccc(N2C(=O)c3cccc4cccc(c34)C2=O)nn1 | 1.57 (inactive)
63 | O=c1[nH]nc(Cc2ccccn2)c2ccccc12 | 1.07 (inactive)
64 | CC(C)Cn1c(N)c(C(=O)NCc2cccs2)c2nc3ccccc3nc21 | 3.03 (active)
65 | Cc1cc(C)c2c(c1)c(C)cc1nnc(SCC(=O)NCc3ccco3)n12 | 1.45 (inactive)
